# High-throughput results deposited in PubChem by National Center for Advancing Translational Sciences (NCATS).
# TCR act: activates T cell receptor signaling; primary human leukocytes, anti-CD3, IL-2 HTRF, 48 h; Potency, µM (highest dose often 9.22 µM), inactives show at the top dose activation of IL-2 secretion, usual class: activators; 330,000 tested, under 10 active; further: % of control where 0% means no effect
#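 IL-2 release read by HTRF sandwich (Eu cryptate donor, d2 acceptor, 665 nm emission) after 48 hr exposure of primary human leukocytes to compound together with anti-CD3 beads in the absence of co-stimulatory signals.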
# Chronic BCR inh: chronic active BCR signaling inhibition; ABC-DLBCL IkBa-CBG/CBR reporter, luminescence ratio, 4 h; Potency, µM (top dose mostly 46.1 µM), for inactives: at the top dose activity change, negative = inhibition, usual class: inhibitors; 340,000 tested, 0.05% active; AID 493014; active means well fitted inhibition curve with a large enough effect in the signal ratio, with a control signal flat, not every such curve was filed as active; inconclusive means small, poorly fitted or top-dose-only effect, or effect the other way, or a change in a side signal; the % refers to the signal ratio;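 further: potency means the concentration at half of the fitted maximal effect; plate controls were basal doxycycline-induced cells for no effect and cells given 10 µM MG132 for full effect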
#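 Doxycycline induced both beetle luciferases in TMD8 lymphoma cells; IKK-driven degradation limits the IkappaBalpha-fused green signal, while red luminescence normalises for cell number and nonspecific effects. Compounds tested up to 46 uM, 4 hrs.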
# Giardia kill: Giardia lamblia killing; activity change, % at 7.66 µM, hits read low; 340,000 tested, 0.15% active; Giardia lamblia trophozoite viability; in the data active means activity change below about -80%; inconclusive means between about -30% and that limit;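 further: parasites exposed to compound for two days anaerobically before the ATP read; on the % scale 0 is the no-effect control and ±100 the full control effect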
#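 Trophozoite viability was measured as ATP-dependent luminescence, read 15-30 min after reagent addition. Before that, parasites at 100 cells/well were exposed to compounds for 48 h, anaerobically, at 37 deg C.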
# a7 integrin act: integrin-mediated muscular dystrophy alleviation activation; alpha7betagal myoblasts, beta-gal FDG fluorescence, 48 h; Potency, µM (titrated, usually from 38.3 µM), inactives show at the highest dose activation, most hits filed as activators; 350,000 tested, 0.064% active;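 further: potency means the concentration at half of the fitted maximal effect; 100% = response of the positive control SU9516; nearly all actives have a fitted effect of over 60% in size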
#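 Alpha7betagal+/- myoblasts (passage 13) were plated 16-24 hr, then exposed to compounds (1:260 dilution of DMSO stock) for 48 hours at 37C. After MPER lysis, β-galactosidase reporter activity was read as FDG fluorescence (ex 480/em 540) after 30 minutes.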
# * hit, by the source's call; ? = inconclusive; / = no result given; [ ] = remark or other dose. Only some compounds are listed: those with a hit (about 0.25% of all), similar ones and a draw of the others. Unless noted, the call rests on the fitted dose curve; in most records, active means well fitted curve in the direction sought with a large enough effect; inconclusive means small, poorly fitted or top-dose-only effect, or another doubt; inactive means no such curve, though single readings can be large; an effect the other way counts as inactive or inconclusive.
SMILES,TCR act,Chronic BCR inh,Giardia kill,a7 integrin act
O=[N+]([O-])c1nn(-c2ccc3c(c2)OCCO3)n(O)c1=NC1CCCCC1,2%,?,-84*,-29%
COc1ccc(Nc2cc3n(c(=O)n2)CCc2cc(OC)c(OC)cc2-3)cc1,0%,?,10,-24%
COC(=O)c1ccc(Nc2ccc3nonc3c2[N+](=O)[O-])cc1,/,4%,-93*,-17%
O=C(Nc1cccc(C(F)(F)F)c1)C1CCN(c2nnc(-n3cccc3)s2)CC1,/,0%,/,/
O=C(Cc1ccc(F)cc1)NC1CC(=O)N(c2ccc3c(c2)OCCO3)C1 (stereo not drawn),/,11%,/,/
Cn1cnc([N+](=O)[O-])c1S(=O)(=O)Oc1ccc(Cl)cc1,-4%,/,0,-71%
NC(=O)c1cccnc1Oc1ccc(Cl)cc1Cl,2%,-5%,-5,10µM*
N#Cc1cc(Oc2cccc3cccnc23)c(-n2nnc3ccccc32)cc1C#N,1%,7.9µM*,2,-64%
O=C(O)c1ccc(CSc2nnc(-c3ccco3)o2)cc1,3%,18µM*,-20,4%
Cc1ccc(N2CC(C(=O)Nc3ncc([N+](=O)[O-])s3)CC2=O)cc1 (stereo not drawn),2%,?,-85*,7%
COc1ccc(CNC(=O)c2cnn(-c3ccc(C)cc3)c2C2CCN(C(=O)OC(C)(C)C)CC2)cc1,/,10%,/,/
COc1ccc(/C=C/c2cc(C(=O)O)c3ccccc3n2)cc1,5%,?,-93*,-14%
O=C(NCCc1ccccc1)c1ccc2c(c1)OCCO2,/,?,-81*,-1%
O=C(Nc1ccc(N2CCCCCC2)cc1)c1ccccc1Cl,9%,?,6,-52%
COc1cc2c(c(OC)c1OC)-c1ccc(NC(=O)c3ccccc3)c(=O)cc1[C@@H](NC(C)=O)CC2,6%,22µM*,11,-14%
CN1CCN(c2ccccc2NC(=O)c2ccc(-c3cccc([N+](=O)[O-])c3)o2)CC1,4%[46.1 µM],?,23,-17%
Cc1ccc(C)c(NC(=O)CSc2nc(=O)n(CCN3CCOCC3)c3c2CCC3)c1,/,-4%,/,/
CCN(Cc1cc(=O)oc2cc(C)ccc12)c1ccccc1,5%,5%,-2,?
Cc1cc(C(=O)N/N=C/c2ccc([N+](=O)[O-])o2)c(C)o1,-2%,?,-97*,-36%
CCCn1c(C)cc(C(=O)COc2ccc(C)nc2[N+](=O)[O-])c1C,0%[46.1 µM],-3%,?,-18%
COc1cc(NC(=O)N2CCNC2=O)cc(C(=O)Nc2cccc(C(F)(F)F)c2)c1,-2%,18µM*,-7,-20%
C[C@]12CC(O)C3C(CCC4=CC(=O)CC[C@@]43C)C1CCC2c1csc(-c2ccccc2)n1 (stereo partly drawn),-2%,4%,7,-15%
CC1CCCCC12NC(=O)N(CC(=O)OCc1cccc(F)c1)C2=O (stereo not drawn),-2%,-2%,-2,10µM*
CC1CCCCN1c1ncnc(N)c1[N+](=O)[O-] (stereo not drawn),3%,?,4,4.5µM*
O=[N+]([O-])c1cccc2nc3ccccc3c(NCCCn3ccnc3[N+](=O)[O-])c12,6%,/,-95*,-54%
SMILES,TCR act,Chronic BCR inh,Giardia kill,a7 integrin act
Cc1ccccc1-n1nnnc1Sc1nnnn1-c1ccccc1,3%,?,3,-61%
O=C(COc1cccnc1[N+](=O)[O-])Nc1c(Cl)cccc1Cl,-2%,-2%,?,7%
O=C(Nc1ncnc2nc[nH]c12)c1ccccc1,/,/,16,/
N#Cc1c(NC(=O)CSc2ncn[nH]2)sc2c1CCCC2,4%,23µM*,6,-35%
O=C(COc1ccccc1)N/N=C/c1ccc([N+](=O)[O-])o1,5%[46.1 µM],?,-97*,-43%
C[C@@H]1CCCCO[C@@H](CN(C)C(=O)Nc2ccc3c(c2)OCO3)[C@@H](C)CN([C@H](C)CO)C(=O)c2cc(N(C)C)ccc2O1,/,/,/,-11%
Cc1ccc(OCC(=O)N/N=C/c2ccc([N+](=O)[O-])o2)cc1,-5%,?,-101*,-54%
CCOc1ccc(-c2cc(C(=O)N3CCC(C)CC3)c3ccccc3n2)cc1,-1%,/,-17,-2%
O=C(COC(=O)c1ccc(Cl)nc1)Nc1ccc2c(c1)OCO2,-4%,6%,3,22%
CC1(C)CC(=O)c2sc(NC(=O)c3cccs3)nc2C1,-13%[46.1 µM],?,-96*,16%
CC1CCCCC12NC(=O)N(CC(=O)OCc1ccccc1F)C2=O (stereo not drawn),2%[46.1 µM],-3%,-17,21%
CCOc1cc2sc(N3CCC(C(=O)Nc4ccc(C)cc4)CC3)nc2cc1Br,/,/,-3,/
O=C(Nc1cc(Br)ccc1O)C1CC(c2ccccc2Cl)=NO1 (stereo not drawn),3%,12%,7,13µM*
CS(=O)(=O)N1CCN(c2ccccc2NC(=O)c2ccc([N+](=O)[O-])o2)CC1,3%,1%,-98*,-66%
COc1ccc(-c2nc3scc(CCNS(=O)(=O)c4ccc5c(c4)OCCO5)n3n2)cc1OC,/,-6%,/,/
CC(=O)Nc1ccc(S(=O)(=O)NCC2CCC(C(=O)NCCc3ccc(C)cc3)CC2)cc1 (stereo not drawn),/,-7%,/,/
O=C(Nc1ccccc1N1CCOCC1)c1ccc([N+](=O)[O-])s1,-1%,1%,-89*,-63%
CCN(CC(=O)NCc1cccs1)C(=O)c1ccc([N+](=O)[O-])o1,2%,?,-91*,3%
FC(F)(F)c1ccc2c(c1)N1CCCC1CN2 (stereo not drawn),11%,-14%,-87*,-15%
CN[C@H]1CCc2cc(OC)c(OC)c(OC)c2-c2ccc(OC)c(=O)cc21,-2%,/,-10,/
CCCCN(CCCN)c1ccc(Br)cn1,/,/,-9,/
CC(=O)N[C@@H](Cc1ccc(O)cc1)C(=O)N[C@H](C(=O)N[C@@H](C)C(=O)N[C@H](C#N)CC(=O)O)C(C)C,/,6%,/,/
COC(=O)C1=C(C)NC(C)=C(C(=O)OC)C1c1ccc(N(C)C)cc1,-2%,21µM*,4,21%
CCOC(=O)c1c(NC(=O)c2cc3nc(-c4ccc(OC)cc4)cc(C(F)(F)F)n3n2)sc2c1CCC(C)C2 (stereo not drawn),/,-23%,/,/
CCCn1c(-c2cc(OC)c(OC)c(OC)c2)nc2c1c(=O)[nH]c(=O)n2Cc1ccccc1,0%,-9%,3,13µM*
SMILES,TCR act,Chronic BCR inh,Giardia kill,a7 integrin act
Cc1cccc(NC(=O)c2ccc([N+](=O)[O-])s2)n1,-1%,?,-89*,-66%
Cc1ccc(-c2nnc(NC(=O)c3ccc([N+](=O)[O-])o3)o2)c(C)c1,4%,-6%,-81*,-2%
COc1ccccc1CNC(=O)C1CCN(Cc2cc3ccccc3n2Cc2cccc(C)c2)CC1,/,5%,/,/
Cc1cccc(NC(=O)CSc2nnc(NC(=O)Nc3ccccc3)s2)c1C,/,3%,/,/
COC(=O)c1sc(NC(=O)c2ccc([N+](=O)[O-])o2)c(C#N)c1C,-1%,18%,-93*,?
CCCn1c(-c2cccc(F)c2)nc2c1c(=O)[nH]c(=O)n2Cc1ccccc1,2%,-4%,-13,-28%
CC(=O)Nc1cccc(NC(=O)COC(=O)CO/N=C(\C)c2ccc3c(c2)OCO3)c1,/,0%,-1,20%
CC(=O)Nc1nonc1-c1nc2ccccc2n1CCC(C)C,-6%,4%,4,11µM*
